# Measurements taken from the supplement of paper PMC12282887.
# ± gives the standard deviation of the averaged measurements.
# Legend:
# Experiment in all cases: promoter activity interaction Z-score (Lux/OD deviation from empty-vector control); higher = stronger promoter induction by the compound
# [1] = test system: E. coli BW25113 acrABp lux reporter
# Method in brief: (§1)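 At 37°C, E. coli BW25113 reporter cultures in 40 µl LB Lennox in 384-well plates were read for OD600 and luminescence every 30 min for 12 h. Windows were 0–8 h for wild type and 1–9 h for deletion strains, and wells under 10% of the median growth value were removed. The score is the Z-transformed residual of growth-normalised luminescence against a control fit.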
# [2] = test system: E. coli BW25113 marRABp lux reporter
# Method in brief: as §1
# [3] = test system: E. coli BW25113 micFp lux reporter
# Method in brief: as §1
# [4] = test system: E. coli BW25113 ompFp lux reporter
# Method in brief: as §1
# [5] = test system: E. coli BW25113 robp lux reporter
# Method in brief: as §1
# [6] = test system: E. coli BW25113 soxSp lux reporter
# Method in brief: as §1
# [7] = test system: E. coli BW25113 tolCp lux reporter
# Method in brief: as §1
# [8] = 1 µg/ml, genetic background: wild type
# [9] = 1 µg/ml, genetic background: ΔmarA
# [10] = 1 µg/ml, genetic background: Δrob
# [11] = 1 µg/ml, genetic background: ΔsoxS
# [12] = 2.1 µg/ml, genetic background: wild type
# [13] = 2.1 µg/ml, genetic background: ΔmarA
# [14] = 2.1 µg/ml, genetic background: Δrob
# [15] = 2.1 µg/ml, genetic background: ΔsoxS
# [16] = 4.1 µg/ml, genetic background: wild type
# [17] = 4.1 µg/ml, genetic background: ΔmarA
# [18] = 4.1 µg/ml, genetic background: Δrob
# [19] = 4.1 µg/ml, genetic background: ΔsoxS
# [20] = 8.2 µg/ml, genetic background: wild type
smiles,measurement,setting,value
CO[C@H]1/C=C/O[C@@]2(C)Oc3c(C)c(O)c4c(O)c(c(/C=N/N5CCN(C)CC5)c(O)c4c3C2=O)NC(=O)/C(C)=C\C=C\[C@H](C)[C@H](O)[C@@H](C)[C@@H](O)[C@@H](C)[C@H](OC(C)=O)[C@@H]1C [Rifampicin],promoter activity interaction Z-score,[1]; [8],-0.791 ± 0.2
same,promoter activity interaction Z-score,[1]; [9],-0.655 ± 0.13
same,promoter activity interaction Z-score,[1]; [10],-0.627 ± 0.021
same,promoter activity interaction Z-score,[1]; [11],-0.932 ± 0.2
same,promoter activity interaction Z-score,[1]; [12],-0.695 ± 0.1
same,promoter activity interaction Z-score,[1]; [13],-0.516 ± 0.29
same,promoter activity interaction Z-score,[1]; [14],-0.838 ± 0.088
same,promoter activity interaction Z-score,[1]; [15],-0.731 ± 0.3
same,promoter activity interaction Z-score,[1]; [16],-0.811 ± 0.28
same,promoter activity interaction Z-score,[1]; [17],-0.168 ± 0.19
same,promoter activity interaction Z-score,[1]; [18],-1.06 ± 0.08
same,promoter activity interaction Z-score,[1]; [19],-1.31 ± 0.3
same,promoter activity interaction Z-score,[2]; [8],-0.547 ± 0.12
same,promoter activity interaction Z-score,[2]; [9],-0.978 ± 0.48
same,promoter activity interaction Z-score,[2]; [10],-0.432 ± 0.12
same,promoter activity interaction Z-score,[2]; [11],-0.415 ± 0.079
same,promoter activity interaction Z-score,[2]; [12],-0.461 ± 0.4
same,promoter activity interaction Z-score,[2]; [13],-1.18 ± 0.22
same,promoter activity interaction Z-score,[2]; [14],-0.469 ± 0.39
same,promoter activity interaction Z-score,[2]; [15],-0.423 ± 0.032
same,promoter activity interaction Z-score,[2]; [16],-1.1 ± 0.31
same,promoter activity interaction Z-score,[2]; [17],-1.23 ± 0.38
same,promoter activity interaction Z-score,[2]; [18],-0.719 ± 0.14
same,promoter activity interaction Z-score,[2]; [19],-0.7557 ± 0.006
same,promoter activity interaction Z-score,[3]; [8],-0.224 ± 0.14
same,promoter activity interaction Z-score,[3]; [9],-0.444 ± 0.16
same,promoter activity interaction Z-score,[3]; [10],-0.287 ± 0.055
same,promoter activity interaction Z-score,[3]; [11],-0.476 ± 0.024
same,promoter activity interaction Z-score,[3]; [12],-0.39 ± 0.23
same,promoter activity interaction Z-score,[3]; [13],-0.505 ± 0.12
same,promoter activity interaction Z-score,[3]; [14],-0.336 ± 0.076
same,promoter activity interaction Z-score,[3]; [15],-0.31 ± 0.041
same,promoter activity interaction Z-score,[3]; [16],-0.432 ± 0.21
same,promoter activity interaction Z-score,[3]; [17],-0.471 ± 0.047
same,promoter activity interaction Z-score,[3]; [18],-0.229 ± 0.029
same,promoter activity interaction Z-score,[3]; [19],-0.507 ± 0.018
same,promoter activity interaction Z-score,[3]; [20],-0.505 ± 0.31
same,promoter activity interaction Z-score,[4]; [8],-0.966 ± 0.35
same,promoter activity interaction Z-score,[4]; [9],-1.53 ± 0.33
same,promoter activity interaction Z-score,[4]; [10],-1.43 ± 0.2
same,promoter activity interaction Z-score,[4]; [11],-1.07 ± 0.04
same,promoter activity interaction Z-score,[4]; [12],-1.06 ± 0.5
same,promoter activity interaction Z-score,[4]; [13],-2.11 ± 0.12
same,promoter activity interaction Z-score,[4]; [14],-1.62 ± 0.39
same,promoter activity interaction Z-score,[4]; [15],-0.784 ± 0.23
same,promoter activity interaction Z-score,[4]; [16],-2.01 ± 0.86
same,promoter activity interaction Z-score,[4]; [17],-2.895 ± 0.0098
same,promoter activity interaction Z-score,[4]; [18],-2.58 ± 0.26
same,promoter activity interaction Z-score,[4]; [19],-1.59 ± 0.43
same,promoter activity interaction Z-score,[5]; [8],-0.184 ± 0.35
same,promoter activity interaction Z-score,[5]; [9],-0.802 ± 0.3
same,promoter activity interaction Z-score,[5]; [10],-0.501 ± 0.085
same,promoter activity interaction Z-score,[5]; [11],-0.537 ± 0.55
same,promoter activity interaction Z-score,[5]; [12],0.236 ± 0.31
same,promoter activity interaction Z-score,[5]; [13],-0.639 ± 0.41
same,promoter activity interaction Z-score,[5]; [14],-0.575 ± 0.22
same,promoter activity interaction Z-score,[5]; [15],-0.311 ± 0.2
same,promoter activity interaction Z-score,[5]; [16],-0.918 ± 0.011
same,promoter activity interaction Z-score,[5]; [17],-0.833 ± 0.44
same,promoter activity interaction Z-score,[5]; [18],-0.434 ± 0.68
same,promoter activity interaction Z-score,[5]; [19],-1.71 ± 0.29
same,promoter activity interaction Z-score,[6]; [8],-0.47 ± 0.0069
same,promoter activity interaction Z-score,[6]; [9],-0.3407 ± 0.0028
same,promoter activity interaction Z-score,[6]; [10],-0.44 ± 0.088
same,promoter activity interaction Z-score,[6]; [11],-1.04 ± 0.46
same,promoter activity interaction Z-score,[6]; [12],-0.551 ± 0.01
same,promoter activity interaction Z-score,[6]; [13],-0.657 ± 0.0084
same,promoter activity interaction Z-score,[6]; [14],-0.53 ± 0.048
same,promoter activity interaction Z-score,[6]; [15],-1.11 ± 0.17
same,promoter activity interaction Z-score,[6]; [16],-0.866 ± 0.076
same,promoter activity interaction Z-score,[6]; [17],-0.906 ± 0.027
same,promoter activity interaction Z-score,[6]; [18],-0.982 ± 0.24
same,promoter activity interaction Z-score,[6]; [19],-1.51 ± 0.17
same,promoter activity interaction Z-score,[6]; [20],-0.811 ± 0.051
same,promoter activity interaction Z-score,[7]; [8],-0.736 ± 0.25
same,promoter activity interaction Z-score,[7]; [9],-0.931 ± 0.48
same,promoter activity interaction Z-score,[7]; [10],-0.816 ± 0.4
same,promoter activity interaction Z-score,[7]; [11],-1.26 ± 0.3
same,promoter activity interaction Z-score,[7]; [12],-0.703 ± 0.32
same,promoter activity interaction Z-score,[7]; [13],-1.19 ± 0.18
same,promoter activity interaction Z-score,[7]; [14],-0.827 ± 0.14
same,promoter activity interaction Z-score,[7]; [15],-0.674 ± 0.63
same,promoter activity interaction Z-score,[7]; [16],-0.555 ± 0.72
same,promoter activity interaction Z-score,[7]; [17],-0.65 ± 0.61
same,promoter activity interaction Z-score,[7]; [18],-1.152 ± 0.0016
same,promoter activity interaction Z-score,[7]; [19],-0.717 ± 0.57
same,promoter activity interaction Z-score,[7]; [20],0.0561 ± 0.59
